This is part of a sample that, as a whole, favours compounds with a hit. Of some 83,000 tested, about 20% had one in any assay.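 96-well plates, one dose, 48 hours. Percent growth reported; active if below 10.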 The source made the active and inactive calls.
Legend:
Test in all cases: NCI-60 one-dose screen, 48 h (100 = growth as untreated, 0 = no growth, -100 = all killed)
Conditions in all cases: 10 µM unless noted
NCI-H23 lung = tested on: NCI-H23 lung
NCI-H226 lung = tested on: NCI-H226 lung
NCI-H322M lung = tested on: NCI-H322M lung
HOP-62 NSCLC = tested on: HOP-62 NSCLC
NCI-H460 lung = tested on: NCI-H460 lung
NCI-H522 lung = tested on: NCI-H522 lung
A549/ATCC NSCLC = tested on: A549/ATCC NSCLC
786-0 renal = tested on: 786-0 renal
COLO 205 colon = tested on: COLO 205 colon
DU-145 prostate = tested on: DU-145 prostate
K-562 leukemia = tested on: K-562 leukemia
MALME-3M melanoma = tested on: MALME-3M melanoma
MDA-MB-231 breast = tested on: MDA-MB-231 breast
RXF 393 renal = tested on: RXF 393 renal
SF-268 CNS = tested on: SF-268 CNS
SF-295 CNS = tested on: SF-295 CNS
SF-539 CNS = tested on: SF-539 CNS
UACC-257 melanoma = tested on: UACC-257 melanoma
M14 melanoma = tested on: M14 melanoma
HOP-92 NSCLC = tested on: HOP-92 NSCLC

Measured: growth

CCS(=O)(=O)N1CCCC(C(=O)Nc2nc3ccc(NC(=O)c4ccc(F)c(OC)c4F)cc3s2)C1 (stereo not drawn)
inactive: NCI-H23 lung 47.5% | NCI-H226 lung 48% | NCI-H322M lung 82.3% | HOP-62 NSCLC 80.6% | NCI-H460 lung 62.5% | NCI-H522 lung 52% | A549/ATCC NSCLC 77.4% | 786-0 renal 58.1% | COLO 205 colon 54.3% | DU-145 prostate 77.2% | K-562 leukemia 38.6% | MALME-3M melanoma 67.9% | MDA-MB-231 breast 81.7% | RXF 393 renal 26.9% | SF-268 CNS 68.5% | SF-295 CNS 48.8% | SF-539 CNS 57.6% | UACC-257 melanoma 37.4% | M14 melanoma 78.5%

C=C1CC[C@@H]2[C@]3(C)COC(c4cn[nH]c4-c4cccc(Cl)c4)O[C@@H]3CC[C@@]2(C)[C@@H]1C/C=C1/C(=O)OCC1O (stereo partly drawn)
inactive: NCI-H322M lung 37.9% | DU-145 prostate 25.5% | SF-268 CNS 34.3%
active: NCI-H23 lung -79.8% | NCI-H226 lung -91.1% | HOP-62 NSCLC 0.166% | NCI-H460 lung -3.88% | NCI-H522 lung -60% | A549/ATCC NSCLC -19.2% | 786-0 renal -92.7% | COLO 205 colon -35% | K-562 leukemia 5% | MALME-3M melanoma -50.7% | MDA-MB-231 breast -52.7% | RXF 393 renal -91% | SF-295 CNS -32.8% | SF-539 CNS -89.8% | UACC-257 melanoma -33.1% | M14 melanoma -73.4%

COc1cc2oc(-c3cccc(C(=O)Nc4ccc(Cl)cc4)c3)cc(=O)c2c(OCCNC(=O)[C@@H](N)CCC(=O)O)c1OC
active: RXF 393 renal 9.77%
inactive: NCI-H23 lung 88.2% | NCI-H226 lung 86.6% | NCI-H322M lung 79.8% | HOP-62 NSCLC 81.9% | HOP-92 NSCLC 63% | NCI-H522 lung 82.8% | A549/ATCC NSCLC 103% | 786-0 renal 60.6% | COLO 205 colon 70.6% | DU-145 prostate 86.9% | K-562 leukemia 32.2% | MALME-3M melanoma 76.1% | MDA-MB-231 breast 30.5% | SF-268 CNS 94.7% | SF-295 CNS 86.4% | SF-539 CNS 75.4% | UACC-257 melanoma 100% | M14 melanoma 16.7%

Cn1cc(-c2cc3nc(-c4cn(C)c5ncc(Br)cc45)cc(N)n3n2)c2ccccc21
active: NCI-H23 lung -22.5% | NCI-H226 lung -2.09% | NCI-H322M lung -20.2% | HOP-62 NSCLC -34.5% | NCI-H460 lung -54.6% | NCI-H522 lung -70.6% | A549/ATCC NSCLC 2.3% | 786-0 renal -87.7% | COLO 205 colon -81.4% | K-562 leukemia -30% | MALME-3M melanoma -85.2% | MDA-MB-231 breast -64.7% | RXF 393 renal -74% | SF-295 CNS -60.2% | SF-539 CNS -90.2% | UACC-257 melanoma -77.4% | M14 melanoma -72.6%
inactive: DU-145 prostate 16.1% | SF-268 CNS 11.8%

CSc1ccc(C(=O)Nc2ccc3nn(/C(C#N)=C/c4ccccn4)nc3c2)cc1
active: NCI-H23 lung -84% | NCI-H226 lung -59.2% | HOP-62 NSCLC -46.2% | NCI-H460 lung -54.9% | NCI-H522 lung -87.9% | 786-0 renal -95.5% | COLO 205 colon -86.1% | DU-145 prostate -97% | K-562 leukemia -1.86% | MALME-3M melanoma -82.1% | RXF 393 renal -94.6% | SF-268 CNS -26.3% | SF-295 CNS -49% | SF-539 CNS -88.3% | UACC-257 melanoma -67.6% | M14 melanoma -76.8%
inactive: NCI-H322M lung 15.4% | A549/ATCC NSCLC 10.6%

COc1ccc(C2=NN(c3ccccc3)C(c3ccc(OCc4ccccc4)c(OC)c3)C2)cc1OC (stereo not drawn)
inactive: NCI-H23 lung 107% | NCI-H226 lung 124% | NCI-H322M lung 103% | HOP-62 NSCLC 109% | HOP-92 NSCLC 105% | NCI-H522 lung 85.4% | A549/ATCC NSCLC 101% | 786-0 renal 97.1% | COLO 205 colon 94.1% | DU-145 prostate 113% | MALME-3M melanoma 99.1% | MDA-MB-231 breast 101% | RXF 393 renal 86.2% | SF-268 CNS 90% | SF-295 CNS 91.3% | SF-539 CNS 98.7% | UACC-257 melanoma 90.9% | M14 melanoma 91.2%

COc1cc(-c2cc(-c3cccc(OCC(=O)O)c3)[nH]c(=O)c2C#N)cc(OC)c1OC
inactive: NCI-H23 lung 101% | NCI-H226 lung 98.2% | NCI-H322M lung 91% | NCI-H460 lung 111% | HOP-92 NSCLC 85.4% | NCI-H522 lung 104% | A549/ATCC NSCLC 100% | 786-0 renal 95.8% | COLO 205 colon 119% | DU-145 prostate 111% | K-562 leukemia 89.8% | MALME-3M melanoma 95.9% | RXF 393 renal 100% | SF-268 CNS 110% | SF-295 CNS 97.6% | SF-539 CNS 93% | UACC-257 melanoma 105% | M14 melanoma 97.6%

N/C(=N\c1nc2ccccc2s1)NC(=O)Nc1ccccc1Br
active: NCI-H23 lung -24.4% | NCI-H226 lung 8.79% | HOP-62 NSCLC -19.3% | NCI-H522 lung -61.3% | A549/ATCC NSCLC -26.2% | 786-0 renal -24.9% | COLO 205 colon -72.6% | DU-145 prostate -40.7% | MALME-3M melanoma -12.5% | MDA-MB-231 breast -50.3% | RXF 393 renal 0.178% | SF-268 CNS 1.62% | SF-295 CNS -31.4% | SF-539 CNS -75.6% | M14 melanoma 2.92%
inactive: NCI-H322M lung 14.6% | K-562 leukemia 11.5% | UACC-257 melanoma 54.8%
